An excerpt weighted towards active compounds, which were near 31% of everything screened.
CYP2C19 inhib – inhibitors of human CYP2C19; P33261; AID 778; actives 21% (n = 96,000); inhibition, % at 5 µM; CYP2C19 Supersomes, luciferin-H EGE luminescence, 30 min;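 active = CYP2C19 inhibition above a set limit at 5 µM in the primary screen, cut at about 50% in these data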;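 note: plate controls were negative control wells for no effect and 2.5 mM tranylcypromine positive control for full effect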
Target sequence (P33261 whole entry, looked up): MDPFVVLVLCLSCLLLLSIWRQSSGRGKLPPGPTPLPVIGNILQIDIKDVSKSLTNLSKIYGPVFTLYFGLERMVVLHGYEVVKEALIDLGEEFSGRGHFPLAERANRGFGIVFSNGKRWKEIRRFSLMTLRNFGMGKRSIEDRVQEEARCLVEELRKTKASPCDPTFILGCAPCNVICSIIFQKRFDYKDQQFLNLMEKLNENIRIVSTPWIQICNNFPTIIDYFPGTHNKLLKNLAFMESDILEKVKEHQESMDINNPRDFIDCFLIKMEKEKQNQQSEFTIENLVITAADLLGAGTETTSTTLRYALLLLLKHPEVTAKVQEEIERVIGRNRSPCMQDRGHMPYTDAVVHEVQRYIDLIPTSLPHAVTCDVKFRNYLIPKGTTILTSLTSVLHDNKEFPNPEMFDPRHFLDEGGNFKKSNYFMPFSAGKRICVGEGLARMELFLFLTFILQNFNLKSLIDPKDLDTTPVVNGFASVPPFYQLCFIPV
CYP2C9 act – CYP2C9 (human) activation. recombinant CYP2C9, luciferin-H conversion, luminescence; hits give high values; factor 1 = untreated enzyme, 0 = blocked. activation factor at 5 µM. actives 1.4% (n = 96,000);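 active = activation factor of 2 or more for CYP2C9 at a 5 µM dose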;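 note: 0 = sulfaphenazole-blocked wells and 1 = vehicle-only wells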
CYP2C9 inhib – human CYP2C9 inhibition; actives 20% (n = 96,000); P11712; CYP2C9 Supersomes, luciferin-H conversion, luminescence; AID 777; inhibition, % at 5 µM;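 active = blocking of liver enzyme CYP2C9 beyond about 50% at 5 µM, limit read from the data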
PLAP activator – human PLAP activation; P05187; purified PLAP enzyme, luminescent substrate read-out; hits give high values; activation fold at 20 µM; actives 1.2% (n = 96,000); in the data active = activation fold above about 2
CYP2C19 act – cytochrome P450 2C19 (human) activation; 96,000 tested, under 10 active; AID 1025; activation factor at 5 µM; recombinant CYP2C19, luciferin-H EGE luminescence; hits give high values; 0 = fully inhibited enzyme, 1 = untreated enzyme; P33261;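 active = activation factor of at least 2 at 5 µM in the primary screen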;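 note: 0 = wells with 2.5 mM tranylcypromine and 1 = vehicle-only wells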
An asterisk follows results filed as active.

`CC1CCCN(C(=O)C(Cc2ccccc2)n2cccc2)C1` (configuration not stated) gave CYP2C19 inhib 67*, CYP2C9 act 0.7, CYP2C9 inhib 28, PLAP activator 1.1 and CYP2C19 act 0.3.
Cc1ccc(-c2nnc(SCC(=O)N3CCN(c4ccccc4)CC3)o2)cc1 was read as CYP2C19 inhib 21, CYP2C9 act 0.7, CYP2C9 inhib 27, PLAP activator 1.1 and CYP2C19 act 0.8.
Screening Cc1ccc(C(=O)Nc2c3c(nn2C(C)(C)C)CS(=O)(=O)C3)cc1C returned CYP2C19 inhib 99*, CYP2C9 act 1.1, CYP2C9 inhib -12, PLAP activator 1 and CYP2C19 act 0.
`COC(=O)CSc1nnc(-c2cccnc2)n1-c1cc(OC)cc(OC)c1` gave CYP2C19 inhib 7, CYP2C9 act 0.9, CYP2C9 inhib 15, PLAP activator 1 and CYP2C19 act 0.9.
Screening COC(=O)c1sc(NC(C)=O)c(C(=O)OC)c1C returned CYP2C19 inhib -3, CYP2C9 act 1, CYP2C9 inhib 2, PLAP activator 0.9 and CYP2C19 act 1.
For Cc1ccc(C)c(N(C(=O)CCC(=O)Nc2cc(C)on2)C(C(=O)NC2CCCC2)c2ccco2)c1 (configuration not stated) the results were CYP2C19 inhib 54*, CYP2C9 act 0.8, CYP2C9 inhib 20, PLAP activator 1.1 and CYP2C19 act 0.5.
For CC(C)CC(c1nnnn1C(C)C)N1CCN(c2cccc(Cl)c2)CC1 (configuration not stated) the results were CYP2C19 inhib 8, CYP2C9 act 0.6, CYP2C9 inhib 36, PLAP activator 1.6 and CYP2C19 act 0.9.
Screening COc1ccc(NC(=O)CN(c2cc(C)cc(C)c2)S(=O)(=O)c2c(C)noc2C)cc1 returned CYP2C19 inhib 7, CYP2C9 act 0.8, CYP2C9 inhib 17, PLAP activator 0.8 and CYP2C19 act 0.9.
Screening COc1cccc(N(CC(=O)N2CCN(C)CC2)S(=O)(=O)c2ccccc2)c1 returned CYP2C19 inhib 13, CYP2C9 act 0.9, CYP2C9 inhib 9, PLAP activator 1.1 and CYP2C19 act 0.9.
Cc1sc(NC(=O)CSc2nc(N)n(CC(=O)c3ccccc3)n2)c(C#N)c1C was read as CYP2C19 inhib 93*, CYP2C9 act 0, CYP2C9 inhib 98*, PLAP activator 1.4 and CYP2C19 act 0.1.
For Cc1cc(C)cc(OCC(=O)Nc2ccccc2C(=O)NCc2ccco2)c1 the results were CYP2C19 inhib 91*, CYP2C9 act 0.2, CYP2C9 inhib 80*, PLAP activator 0.8 and CYP2C19 act 0.1.
`COc1ccc(NC(=O)CCN2C(=O)c3ccccc3S2(=O)=O)cc1` gave CYP2C19 inhib 4, CYP2C9 act 0.8, CYP2C9 inhib 17, PLAP activator 0.9 and CYP2C19 act 1.
Screening COCCNC(=S)NNC(=O)c1ccco1 returned CYP2C19 inhib -4, CYP2C9 act 1.1, CYP2C9 inhib -8, PLAP activator 2.1* and CYP2C19 act 1.
COc1cccc(N=c2oc3c(C)ncc(CO)c3cc2C(=O)Nc2ccccc2OC)c1 was read as CYP2C19 inhib 22, CYP2C9 act 0.2, CYP2C9 inhib 77*, PLAP activator 0.8 and CYP2C19 act 0.8.
For O=[N+]([O-])c1ccc(NC(=S)NCCc2ccc(Cl)cc2)cc1 the results were CYP2C19 inhib 12, CYP2C9 act 0.6, CYP2C9 inhib 39, PLAP activator 0.8 and CYP2C19 act 0.9.
COc1ccc(N(CC(=O)Nc2ccc3c(c2)OCCO3)S(=O)(=O)c2c(C)nn(C)c2C)cc1 was read as CYP2C19 inhib 55*, CYP2C9 act 0.3, CYP2C9 inhib 74*, PLAP activator 1.6 and CYP2C19 act 0.5.
`Cc1cc(C)cc(Oc2cc(NC(=O)c3cn(C)nc3C)cc([N+](=O)[O-])c2)c1` gave CYP2C19 inhib 24, CYP2C9 act 0.5, CYP2C9 inhib 48, PLAP activator 0.9 and CYP2C19 act 0.8.
For O=C(Nc1ccccc1)N1CCN(c2ncccn2)CC1 the results were CYP2C19 inhib 78*, CYP2C9 act 0.5, CYP2C9 inhib 52*, PLAP activator 1.2 and CYP2C19 act 0.2.
`Cc1c(NC(=O)c2cnn3c2NC(c2ccco2)CC3C(F)(F)F)c(=O)n(-c2ccccc2)n1C` (configuration not stated) gave CYP2C19 inhib -12, CYP2C9 act 0.8, CYP2C9 inhib 18, PLAP activator 1.3 and CYP2C19 act 1.1.
For CCCCCC(=O)N1CCN(CCN=CC2=C(O)CC(c3cccs3)CC2=O)CC1 (configuration not stated) the results were CYP2C19 inhib 26, CYP2C9 act 0.8, CYP2C9 inhib 17, PLAP activator 1.5 and CYP2C19 act 0.7.
`O=C(NNC(=O)c1cc(O)c(O)c(O)c1)NC1CCCCC1` gave CYP2C19 inhib 12, CYP2C9 act 1.1, CYP2C9 inhib -8, PLAP activator 1.5 and CYP2C19 act 0.9.
O=C(NC(Cc1ccc2c(c1)OCO2)C(=O)NC(Cc1ccccc1)C(=O)O)c1ccccc1 (configuration not stated) was read as CYP2C19 inhib -5, CYP2C9 act 0.8, CYP2C9 inhib 19, PLAP activator 1.7 and CYP2C19 act 1.1.
`O=C(Nc1ccc2oc(-c3ccncc3)nc2c1)c1cccs1` gave CYP2C19 inhib 28, CYP2C9 act 0.2, CYP2C9 inhib 85*, PLAP activator 0.8 and CYP2C19 act 0.7.
For COc1ccc(OCC#CCNC(C)(C)C)cc1 the results were CYP2C19 inhib 6, CYP2C9 act 1, CYP2C9 inhib -2, PLAP activator 1.1 and CYP2C19 act 0.9.
COc1cc(NC(=O)C2CCCC2)c(OC)cc1Cl was read as CYP2C19 inhib 65*, CYP2C9 act 0.9, CYP2C9 inhib 9, PLAP activator 1 and CYP2C19 act 0.4.
For COc1cc(OC)cc(C(=O)NC(=S)Nc2cccnc2)c1 the results were CYP2C19 inhib 76*, CYP2C9 act 0.2, CYP2C9 inhib 78*, PLAP activator 1 and CYP2C19 act 0.2.
Screening CCCC(=O)Nc1c(C)nn(C(=O)CCC)c1C returned CYP2C19 inhib -5, CYP2C9 act 1.1, CYP2C9 inhib -7, PLAP activator 1 and CYP2C19 act 1.
`CCC(=O)c1ccccc1OCCCN1C(=O)NC(C)(C)C1=O` gave CYP2C19 inhib 62*, CYP2C9 act 0.5, CYP2C9 inhib 48, PLAP activator 0.8 and CYP2C19 act 0.4.
Screening Cc1cc(C(=O)CSc2nc3ccccc3n2C)c(C)n1C returned CYP2C19 inhib 33, CYP2C9 act 3.4*, CYP2C9 inhib -239, PLAP activator 0.8 and CYP2C19 act 0.7.
CCn1c(N2CCN(C(=S)NC)CC2)nc2ccccc21 was read as CYP2C19 inhib 66*, CYP2C9 act 0.7, CYP2C9 inhib 33, PLAP activator 1 and CYP2C19 act 0.3.
For COc1cc(Cl)cc(C2NC(=O)NC(C)=C2C(C)=O)c1OCC(=O)O (configuration not stated) the results were CYP2C19 inhib -14, CYP2C9 act 0.9, CYP2C9 inhib 7, PLAP activator 1.4 and CYP2C19 act 1.1.

Compound activity from PubChem.
